Bioassay records from PubChem.
Hits are enriched below; roughly 3.7% of the tested compounds scored in any of these assays.
GLP-1R inv ag: inverse agonists of human GLP-1 receptor; HEK293 GLP-1R CRE-luciferase, luminescence, 24 h; GLP-1R form is constitutively active; Potency, µM (top dose mostly 38.3 µM), usual class: inhibitors; hit rate 1.6% among 410,000; AID 624417; also: nearly all actives have a fitted effect of over 55% in size
Target sequence (P43220 whole entry, looked up): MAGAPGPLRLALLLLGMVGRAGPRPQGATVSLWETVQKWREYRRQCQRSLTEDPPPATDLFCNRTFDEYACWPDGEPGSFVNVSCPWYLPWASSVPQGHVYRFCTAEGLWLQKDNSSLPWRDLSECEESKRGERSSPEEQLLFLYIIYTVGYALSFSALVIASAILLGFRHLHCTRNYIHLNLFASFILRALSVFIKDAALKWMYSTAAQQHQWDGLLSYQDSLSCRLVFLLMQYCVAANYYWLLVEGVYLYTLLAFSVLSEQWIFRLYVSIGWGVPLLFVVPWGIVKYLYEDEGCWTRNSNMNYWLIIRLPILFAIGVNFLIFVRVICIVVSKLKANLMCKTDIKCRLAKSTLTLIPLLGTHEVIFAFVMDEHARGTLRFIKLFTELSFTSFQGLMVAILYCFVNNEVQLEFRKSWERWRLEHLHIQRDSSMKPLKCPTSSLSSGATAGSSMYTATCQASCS
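Cells are plated, allowed 12 hours at 37 deg C, then treated with compounds for 24 hr before luciferase detection reagent is added and luminescence is read after 12 min at room temperature. The HEK293 line carries constitutively active GLP-1R with a cAMP-responsive reporter.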
GLP-1R agonist: agonists of human GLP-1 receptor; P43220; Potency, µM (series often up to 45.6 µM), hits mostly activators; HEK293 GLP-1R CRE-luciferase, luminescence, 4-6 h; cells express a hypersensitive GLP-1R form; hit rate 0.007% among 380,000; AID 624172
ATXN2 expr inh: ATXN2 expression inhibition. HEK-293 ATXN2-luciferase reporter, luminescence, 24 h. hit rate 0.72% among 360,000. AID 1745845. Potency, µM (highest dose often 57 µM), hits mostly inhibitors; also: nearly all actives have a fitted effect of over 55% in size
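ATXN2-luciferase reporter cells (luciferase flanked by upstream and downstream ATXN2 gene portions) were treated 24 h at 37 °C with compounds at up to 57 uM. SteadyGlo luminescence gave expression; GF-AFC fluorescence gave viability.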
ATXN viability: cell viability loss in ATXN counter-screen. S2 cells (HEK-293 line with an ATXN2-luciferase reporter) viability, CellTiter-Fluor protease fluorescence, 24 h. Potency, µM (series often up to 56.7 µM), usual class: cytotoxic. hit rate 0.49% among 400,000; also: nearly all actives have a fitted effect of over 40% in size
TGFb SMAD3 inh: TGF-b pathway inhibition; Potency, µM (titrated, usually from 46.1 µM), most hits filed as inhibitors; HepG2 CAGA-GFP TGF-b/SMAD3 reporter, GFP fluorescence, 18 h; TGF-beta stimulated, 500 pg/mL final; hit rate 1.2% among 410,000; also: nearly all actives have a fitted effect of over 65% in size
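Inhibition of TGF-beta-driven CAGA-GFP reporter expression in HEPG2 cells is measured by cellular GFP fluorescence after 18 h stimulation with 500 pg/mL recombinant TGF-beta in 1% FBS medium at 37 degrees C.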
HepG2 viability: HepG2 cytotoxicity, counter-screen for TGF-b inhibitors; HepG2 CAGA-GFP viability, ATP luminescence, 18 h; Potency, µM (highest dose often 46.1 µM), most hits filed as cytotoxic; hit rate 0.76% among 410,000; AID 588856
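CellTiter-Glo luminescence gave cytotoxicity after 18 hours at 37 degrees C. The cells were HepG2 CAGA-GFP in 1% FBS DMEM, stimulated with 500 pg/mL TGF-beta after compound addition. %Activity was normalised to no-cell wells (complete cell-killing) and DMSO (no toxicity), and curves were fitted and classified.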
A number is an active result; – = inactive; ? = inconclusive; · = not tested or not shown; [ ] = remark or other dose. Calls follow the shape of the dose curve; as a rule, active = well fitted curve in the direction sought with a large enough effect; inconclusive = small, poorly fitted or top-dose-only effect, or another doubt; inactive = no such curve, though single readings can be large; an effect the other way counts as inactive or inconclusive.

SMILES	GLP-1R inv ag	GLP-1R agonist	ATXN2 expr inh	ATXN viability	TGFb SMAD3 inh	HepG2 viability
CC(C)(C)c1cc(C(=O)Nc2ccc(F)cc2)n(Cc2ccc(F)cc2)n1	2.8µM	–	·	?	?	–
Cc1ccc(Cc2c(-c3ccc(C)cc3)nc3c(C)cc(Br)cn23)cc1	–	–	–	–	?	–
COc1ccnc2c1CCCCC2S(=O)c1nc2ccccc2[nH]1 (stereo not drawn)	·	·	–	–	·	·
O=C(O)c1ccccc1C(=O)Nc1ccc(-c2ccccc2)cc1	·	·	–	·	·	·
Cc1ccccc1NC(=O)c1cn(-c2ccccc2)nc1-c1ccccc1	10µM	–	–	–	?	–
O=c1c(-c2cc(-c3ccc(F)cc3)nc3c2COc2ccc(Cl)cc2-3)coc2ccc(F)cc12	–	·	·	·	–	–
CCCCCCCCCCOC(=O)Cn1c(COc2ccccc2C)[n+](C)c2ccccc21	?	–	22µM	?	?	–
CCN(CC)CCN(C(=O)c1ccc2ccccc2c1)c1nc2ccc(OC)cc2s1	–	–	·	–	–	–
CN(C)CCCN(C(=O)c1ccc(Br)s1)c1nc2ccc(F)cc2s1	–	·	–	–	–	–
COc1cccc(NC(=O)CNC(=O)c2ccccc2)c1	–	–	–	–	–	–
COc1ccc(C(=O)CC(=O)c2ccccc2)cc1	–	–	–	–	–	–
S=C1NC2=C(CCC/C2=C\c2ccc(Cl)cc2)C(c2ccc(Cl)cc2)N1 (stereo not drawn)	7.9µM	–	–	–	18µM	–
Cc1ccc(CN(Cc2ccco2)C(=O)COc2c(C)cc(C)cc2C)cc1	2.82µM	·	?	–	?	–
CCn1c2ccccc2c2cc(CN3CCN(Cc4ccc(Br)cc4)CC3)ccc21	?	·	·	·	?	11µM
O=[N+]([O-])c1ccccc1S(=O)(=O)N1CCN(Cc2cc3c(cc2O)OCO3)CC1	–	–	–	–	–	–
COc1ccccc1N(C)S(=O)(=O)c1ccc(Cl)c(C(=O)OCc2c(C)noc2C)c1	10µM	–	?	–	–	–
CCOC(=O)[C@]12Cc3c(cc(OC)c(OC)c3OC)[C@H]1N(C1CCCCC1)C(=O)c1cc(OC)ccc12	?	–	?	14.1µM	·	·
COc1cc(NC(=O)CN2C(=O)CN(C)C2=O)c(C)cc1[N+](=O)[O-]	–	–	–	–	–	–
CCc1ccccc1NC(=O)Cn1c(-c2nonc2N)nc2ccccc21	–	·	·	·	–	–
O=C1C=C(Nc2cccc3cccnc23)c2ccccc2C1=O	–	–	–[2.22 µM]	14µM	5µM	3.5µM
Cc1cc(=O)[nH]c(N=N/C(=N/Nc2ccc(O)cc2)c2ccccc2)n1	–	–	?	?	–	–
Cc1nc([N+](=O)[O-])c(Sc2nc3ccc([N+](=O)[O-])cc3[nH]2)n1Cc1ccccc1	?	–	–	?	–	10µM
CCCCNS(=O)(=O)c1ccc(NC(=O)C2c3ccccc3Oc3ccccc32)cc1	?	–	–	–	?	10µM
COc1ccc(C2c3ccc4ccccc4c3Oc3ncn(CCCO)c(=N)c32)cc1OC (stereo not drawn)	?	?	?	?	11.2µM	–
COCc1ccc(CN2CCOc3ccc(C4=CCCCC4)cc3C2)o1	·	·	·	–	·	·
SMILES	GLP-1R inv ag	GLP-1R agonist	ATXN2 expr inh	ATXN viability	TGFb SMAD3 inh	HepG2 viability
Cc1cc(NC(=O)NC(=O)c2ccccc2NC(=O)CN)ccc1Oc1ncc(Br)cn1	?	–	–	?	?	–
CCC(C)(C)n1nnnc1C(c1cccs1)N1CCc2ccccc21 (stereo not drawn)	?	–	?	–	13µM	–
Clc1ccc2c(c1)c1ccccc1n2CN1CCOCC1	?	–	–	–	–	–
Oc1ccc(-c2csc(-c3c[nH]c4ccccc34)n2)c(O)c1	–	–	–	–	–	–
Cc1cc(C)nc(N(C#N)CC(=O)c2ccccc2)n1	–	–	–	?	–	–
Cc1nn(Cc2ccc(Cl)cc2)c(C)c1NC(=O)c1c(-c2ccccc2)noc1C	?	–	–	–	–	–
Brc1cnc2nc(SCc3nc4ccccc4[nH]3)[nH]c2c1	–	–	24µM	–	–	–
Cc1c(C(=O)NC2CCCCCC2)sc2ncnc(NCC3CCCO3)c12 (stereo not drawn)	·	·	·	–	·	·
O=C(Nc1ccccc1)c1ccccc1NS(=O)(=O)c1ccc(Cl)s1	?	–	?	?	13µM	–
C=CCOC(=O)C1=C(C)NC(C)=C(C(=O)OCC=C)C1c1ccco1	11.2µM	–	·	–	–	–
COc1ccc(NC(=S)N(CCc2ccc(OC)c(OC)c2)Cc2ccccn2)cc1	–	–	–	–	–	–
CCCCOc1ccccc1NC(=O)Cn1c(-c2nonc2N)nc2ccccc21	?	–	?	14.1µM	?	–
CN(C)c1ccc(C=O)cc1Cl	·	·	·	·	–	–
O=C(CON=C1c2ccccc2-c2ccccc21)NC12CC3CC(CC(C3)C1)C2	1µM	–	–	–	?	–
Cc1oc2c(c1C(=O)NCc1cccnc1)C(=O)c1ccccc1C2=O	3.16µM	–	2.82µM	2.82µM	0.282µM	0.447µM
Cc1ccc(Cc2c(-c3ccc(F)cc3)nc3c(C)cc(Br)cn23)cc1	–	–	–	?	13µM	–
Oc1ccccc1N=Nc1ccccc1O	?	–	·	0.891µM	?	–
CC(=O)c1ccc(NC(=O)c2cn(-c3ccccc3)nc2-c2ccncc2)cc1	–	–	–	?	–	–
COc1cc2c(cc1OC)C(c1ccc(Cl)cc1)=NCC2	–	–	·	?	?	–
Cc1ccc(-c2ccnc(-n3ncc(C(=O)N4CCCCC4c4cccnc4)c3C3CC3)n2)o1 (stereo not drawn)	·	·	·	–	·	·
CC(C)c1ccc(S(=O)(=O)/N=C2/C=C(Sc3ncn[nH]3)C(=O)c3ccccc32)cc1	?	–	14µM	?	7.9µM	10µM
CC(c1ccccc1)N1CCC(CNC(=S)Nc2cccc(Cl)c2)C1 (stereo not drawn)	3.2µM	–	?	?	?	–
Cc1ccc(C(O)(c2ccccc2)c2ccccc2C(C)N(C)C)c(C)c1 (stereo not drawn)	10µM	–	?	?	?	–
CCCc1cnc(Nc2nc(C(N)Cc3ccc(OC)cc3)cs2)nc1 (stereo not drawn)	?	–	?	?	?	11µM
O=C(Nc1ccc(Br)cc1F)c1cnn2c1NC(=C1CC1)C=C2C(F)F	·	·	·	·	–	–
Cc1cc(C(=O)Nc2ccccc2-c2nc(CNC(=O)c3ccc(F)cc3F)c(C)o2)c(C)o1	·	·	·	–	·	·
